# Source: PubChem BioAssay
# A number with no mark means an inactive call. This is one part of the list. Calls of active or inactive are those of the source.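 Rule for the calls, unless noted: active = inhibition above the hit cutoff set in the earlier primary screen (cut at about 27% in these data); inactive = the rest.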
# Assays:
# [1] = biological target: Bcl-2-like protein 1 (Homo sapiens) (UniProt Q07817); test: Bcl-xL BH3-peptide displacement, hit confirmation – biochemical, fluorescence polarization, counter-screen for MCL1 inhibitor project (AID 2166;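 active = inhibition above a cutoff equal to the mean inhibition of all tested compounds plus 3 SD, cut at about 30% in these data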); details: GST-Bcl-xL / FITC-Bim BH3 peptide FP binding; at 10.9 µM; active compounds read high
# Chain of Bcl-2-like protein 1 (Homo sapiens) (Q07817 whole entry, looked up): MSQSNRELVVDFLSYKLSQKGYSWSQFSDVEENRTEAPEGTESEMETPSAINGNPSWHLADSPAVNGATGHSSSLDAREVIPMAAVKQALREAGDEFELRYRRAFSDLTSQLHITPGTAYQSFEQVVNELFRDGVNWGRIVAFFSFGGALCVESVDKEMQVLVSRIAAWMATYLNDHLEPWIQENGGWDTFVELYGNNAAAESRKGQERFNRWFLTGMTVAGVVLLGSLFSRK
# [2] = biological target: Induced myeloid leukemia cell differentiation protein Mcl-1 (Homo sapiens) (UniProt Q07820); test: MCL1-BIM peptide interaction disruptors – biochemical, fluorescence polarization, triplicate, confirmation (AID 2168;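 active = inhibition above the average of all tested compounds plus 3 SD, cut at about 40% in these data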;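 note: 0% = DMSO wells and 100% = unlabeled Bim-BH3 control peptide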); details: GST-MCL1 / FITC-Bim-BH3 fluorescence polarization; at 10.9 µM; active compounds read high
# Chain of Induced myeloid leukemia cell differentiation protein Mcl-1 (Homo sapiens) (Q07820 whole entry, looked up, the tested form may be a part): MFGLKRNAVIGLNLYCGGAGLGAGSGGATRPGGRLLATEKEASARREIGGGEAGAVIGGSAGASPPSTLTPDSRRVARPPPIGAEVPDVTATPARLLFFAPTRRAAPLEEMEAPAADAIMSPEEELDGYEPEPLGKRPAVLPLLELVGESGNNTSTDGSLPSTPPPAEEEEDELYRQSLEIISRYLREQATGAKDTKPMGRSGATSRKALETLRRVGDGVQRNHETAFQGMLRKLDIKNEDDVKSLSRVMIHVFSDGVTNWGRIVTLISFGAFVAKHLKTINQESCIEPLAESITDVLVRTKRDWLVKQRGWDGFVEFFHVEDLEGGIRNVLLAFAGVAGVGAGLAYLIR
# [3] = biological target: Nuclear receptor coactivator 3 (Homo sapiens) (UniProt Q9Y6Q9); test: NCOA3 GAL4-fusion reporter inhibition – cell-based, luminescence, quadruplicate, confirmation (AID 588792;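 active = mean inhibition over 43.08%, the solvent-only control mean plus 3 SD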;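 note: 0% = DMSO treated cells and 100% = gossypol at 36 µM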); details: HEK293 GAL4-SRC3 luciferase reporter, at 3.6 µM, active compounds read high
# [4] = tested on: transactivating tegument protein VP16 (Human herpesvirus 1), Gal4-VP16 luciferase reporter; test: repression of VP16-driven luciferase reporter – cell-based, luminescence, high throughput, counter-screen for SRC3 inhibitor project (AID 588794; in the data active = inhibition above about 30%); details: mammalian cells, at 3.6 µM, active compounds read high
# [5] = biological target: Nuclear receptor coactivator 1 (Homo sapiens) (UniProt Q15788); test: NCOA1 GAL4-fusion reporter inhibition – cell-based, luminescence, quadruplicate, confirmation (AID 588820;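 active = mean inhibition above 46.68%, the untreated control wells mean plus 3 SD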;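 note: 0% = DMSO wells and 100% = gossypol 36 µM treated wells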); details: HEK293 GAL4-SRC1 luciferase reporter, at 3.6 µM, active compounds read high
# [6] = repression of VP16-driven luciferase reporter – cell-based, luminescence, high throughput, counter-screen for SRC1 inhibitor project (AID 588824; in the data active = inhibition above about 25%); details: cell-based VP16 transactivation luciferase luminescence; at 3.6 µM; active compounds read high
# [7] = StAR promoter reporter inhibitors, counter-screen for LRH-1 inverse agonist project, cell-based, luminescence, high throughput (AID 651611; in the data active = inhibition above about 28%); details: StAR promoter luciferase reporter counterscreen, at 3.6 µM, active compounds read high
# [8] = biological target: Nuclear receptor subfamily 5 group A member 2 (Homo sapiens) (UniProt O00482); test: NR5A2 activity suppression in reporter cells – cell-based, luminescence, confirmation (AID 651613; in the data active = inhibition above about 42%;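 note: HEK293T cells co-transfected with LRH-1 and StAR promoter luciferase reporter; 0% = vehicle wells and 100% = parental cells lacking receptor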); details: cell-based LRH-1 luciferase reporter, inverse agonism; at 3.6 µM; active compounds read high
# Chain of Nuclear receptor subfamily 5 group A member 2 (Homo sapiens) (O00482 whole entry, looked up): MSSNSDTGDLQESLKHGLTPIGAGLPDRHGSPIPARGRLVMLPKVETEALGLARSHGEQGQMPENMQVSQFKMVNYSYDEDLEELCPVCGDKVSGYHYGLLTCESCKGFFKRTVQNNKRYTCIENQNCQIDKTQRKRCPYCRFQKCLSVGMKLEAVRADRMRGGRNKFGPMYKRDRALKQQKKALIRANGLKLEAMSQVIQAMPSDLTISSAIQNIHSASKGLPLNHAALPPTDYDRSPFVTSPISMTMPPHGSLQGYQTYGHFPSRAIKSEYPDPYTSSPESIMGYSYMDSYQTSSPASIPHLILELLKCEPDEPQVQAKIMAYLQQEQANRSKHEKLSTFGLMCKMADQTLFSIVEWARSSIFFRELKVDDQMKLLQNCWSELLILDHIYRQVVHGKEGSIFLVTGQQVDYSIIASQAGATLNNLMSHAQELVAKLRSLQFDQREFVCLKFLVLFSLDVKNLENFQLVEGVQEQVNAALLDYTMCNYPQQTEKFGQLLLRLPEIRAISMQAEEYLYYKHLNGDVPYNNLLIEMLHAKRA
# [9] = biological target: Steroidogenic factor 1 (Homo sapiens) (UniProt Q13285); test: inverse agonism at SF1 nuclear receptor – cell-based, luminescence, high throughput, counter-screen for LRH-1 inverse agonist project (AID 651614; in the data active = inhibition above about 44%;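 note: cells cotransfected with StAR promoter reporter and SF1 expression vector; 0% = vehicle on cells with receptor and 100% = vehicle on cells lacking receptor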); details: cell-based SF1 luciferase reporter, at 3.6 µM, active compounds read high
# Chain of Steroidogenic factor 1 (Homo sapiens) (Q13285 whole entry, looked up, the tested form may be a part): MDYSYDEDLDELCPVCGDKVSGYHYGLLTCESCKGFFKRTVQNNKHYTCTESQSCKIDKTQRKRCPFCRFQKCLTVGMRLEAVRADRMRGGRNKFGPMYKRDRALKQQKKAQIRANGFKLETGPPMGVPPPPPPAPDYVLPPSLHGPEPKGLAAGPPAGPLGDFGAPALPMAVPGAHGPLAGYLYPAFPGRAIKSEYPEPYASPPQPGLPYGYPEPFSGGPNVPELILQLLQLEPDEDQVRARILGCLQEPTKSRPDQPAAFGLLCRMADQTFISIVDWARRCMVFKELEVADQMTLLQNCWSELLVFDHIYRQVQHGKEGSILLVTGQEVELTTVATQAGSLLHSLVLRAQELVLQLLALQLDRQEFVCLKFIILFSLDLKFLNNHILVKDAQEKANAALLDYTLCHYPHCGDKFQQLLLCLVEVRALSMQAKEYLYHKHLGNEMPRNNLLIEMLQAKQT
# [10] = compounds suppressing VP16-driven luciferase signal – cell-based, luminescence, high throughput, counter-screen for LRH-1 inverse agonist project (AID 651615; in the data active = inhibition above about 33%); details: Gal4-VP16 luciferase reporter cells, at 3.6 µM, active compounds read high
# [11] = biological target: Protein phosphatase methylesterase 1 (Homo sapiens) (UniProt Q9Y570); test: human PME-1 methylesterase inhibition confirmation – biochemical, fluorescence polarization, FP-Rh probe, triplicate (AID 2171); details: recombinant PME-1, FP-Rh probe fluorescence polarization; at 5.9 µM; active compounds read high;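 note: 0% = enzyme with DMSO and 100% = wells lacking PME-1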
# Chain of Protein phosphatase methylesterase 1 (Homo sapiens) (Q9Y570 whole entry, looked up): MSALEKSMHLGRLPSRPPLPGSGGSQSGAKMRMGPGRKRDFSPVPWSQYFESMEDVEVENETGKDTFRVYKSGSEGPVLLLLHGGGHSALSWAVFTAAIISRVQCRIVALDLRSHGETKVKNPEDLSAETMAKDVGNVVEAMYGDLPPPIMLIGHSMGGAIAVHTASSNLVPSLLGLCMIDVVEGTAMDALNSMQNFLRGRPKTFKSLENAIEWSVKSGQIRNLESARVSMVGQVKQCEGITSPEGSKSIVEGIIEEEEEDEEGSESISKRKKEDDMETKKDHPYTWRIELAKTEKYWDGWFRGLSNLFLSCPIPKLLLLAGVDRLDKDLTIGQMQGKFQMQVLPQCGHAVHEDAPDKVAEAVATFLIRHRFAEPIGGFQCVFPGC
# [12] = biological target: Protein-arginine deiminase type-4 (Homo sapiens) (UniProt Q9UM07); test: protein arginine deiminase 4 blockade, retest – biochemical, fluorescence polarization, confirmation (AID 488796;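 active = mean inhibition across replicates above the hit cutoff set by the earlier primary screen, cut at about 15% in these data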;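 note: inhibitors block active-site labeling by the probe so polarization falls; 0% = PAD4 with probe and DMSO and 100% = probe without PAD4 enzyme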); details: recombinant PAD4, RCA probe fluorescence polarization; at 6.36 µM; active compounds read high
# Chain of Protein-arginine deiminase type-4 (Homo sapiens) (Q9UM07 whole entry, looked up): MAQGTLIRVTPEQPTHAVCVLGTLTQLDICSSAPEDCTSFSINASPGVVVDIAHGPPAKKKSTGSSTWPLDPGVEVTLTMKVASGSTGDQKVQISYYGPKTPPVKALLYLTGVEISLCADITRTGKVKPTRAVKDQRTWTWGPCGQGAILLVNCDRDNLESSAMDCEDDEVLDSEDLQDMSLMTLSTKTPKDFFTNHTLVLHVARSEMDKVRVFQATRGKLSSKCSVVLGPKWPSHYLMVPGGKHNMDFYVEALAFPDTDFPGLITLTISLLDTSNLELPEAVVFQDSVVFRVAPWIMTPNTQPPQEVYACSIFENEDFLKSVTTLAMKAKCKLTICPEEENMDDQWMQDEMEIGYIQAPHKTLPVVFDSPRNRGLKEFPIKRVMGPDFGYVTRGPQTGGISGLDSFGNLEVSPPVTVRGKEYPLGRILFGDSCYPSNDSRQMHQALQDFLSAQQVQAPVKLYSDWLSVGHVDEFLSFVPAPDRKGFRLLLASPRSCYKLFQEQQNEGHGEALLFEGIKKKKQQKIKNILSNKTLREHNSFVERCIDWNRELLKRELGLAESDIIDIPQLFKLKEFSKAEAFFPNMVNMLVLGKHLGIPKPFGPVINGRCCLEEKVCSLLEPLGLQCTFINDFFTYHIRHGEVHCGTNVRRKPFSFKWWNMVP
# [13] = biological target: Platelet-activating factor acetylhydrolase (Homo sapiens) (UniProt Q13093); test: inhibition of plasma PAF acetylhydrolase – biochemical, fluorescence polarization, human, confirmation (AID 463230;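 active = mean inhibition of the triplicate above the hit cutoff set for the earlier primary screen, cut at about 25% in these data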;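 note: 0% = enzyme with DMSO and 100% = wells lacking pPAFAH enzyme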); details: recombinant pPAFAH, FP-Rh probe fluorescence polarization; at 3.39 µM; active compounds read high
# Chain of Platelet-activating factor acetylhydrolase (Homo sapiens) (Q13093 whole entry, looked up): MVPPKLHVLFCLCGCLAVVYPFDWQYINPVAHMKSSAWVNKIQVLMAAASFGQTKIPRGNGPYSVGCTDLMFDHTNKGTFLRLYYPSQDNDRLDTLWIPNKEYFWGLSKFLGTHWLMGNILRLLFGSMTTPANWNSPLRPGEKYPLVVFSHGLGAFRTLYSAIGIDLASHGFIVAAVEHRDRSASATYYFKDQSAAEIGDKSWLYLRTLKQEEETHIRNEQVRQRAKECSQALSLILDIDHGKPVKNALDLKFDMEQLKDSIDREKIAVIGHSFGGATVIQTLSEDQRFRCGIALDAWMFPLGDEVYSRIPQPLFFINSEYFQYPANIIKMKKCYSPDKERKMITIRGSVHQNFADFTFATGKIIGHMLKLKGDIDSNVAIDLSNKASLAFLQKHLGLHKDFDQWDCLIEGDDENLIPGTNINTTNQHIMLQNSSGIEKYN
# [14] = reduced OD of T4-infected AddAB+ E. coli – absorbance, E. coli V3065, T4 phage, triplicate, AddAB inhibitor project, confirmation (AID 488942;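 active = mean inhibition above a set limit taken from the earlier primary screen, cut at about 13% in these data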;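 note: higher means less bacterial growth since AddAB block lets phage replicate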); details: E. coli V3065 expressing H. pylori AddAB, at 11.9 µM, active compounds read high, T4 phage with gene 2 nonsense mutations
# [15] = reduced OD of phage-infected RecBCD+ V66 E. coli – absorbance, mutant T4 phage, counter-screen for AddAB inhibitor project (AID 488955;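 active = mean inhibition above the mean of solvent-only control wells plus 3 SD, cut at about 4% in these data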;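 note: optical density read after an 18 h incubation at 37 °C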); details: OD growth, at 11.9 µM, active compounds read high
# [16] = bacterial growth inhibitors – absorbance, counter-screen for AddAB inhibitor project, confirmation (AID 488956; in the data active = inhibition above about 25%); details: bacterial viability, absorbance (AddAB counterscreen); at 11.9 µM; active compounds read high
# [17] = biological target: Serine protease HTRA1 (Homo sapiens) (UniProt Q92743); test: confirming inhibition of human HTRA1 – biochemical, fluorescence polarization, confirmation (AID 540248;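 active = mean inhibition over three repeats above a set limit taken from the earlier primary screen, cut at about 37% in these data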;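 note: 0% = HTRA1 with DMSO and 100% = wells lacking HTRA1; inhibitors block probe binding so polarization drops and inhibition rises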); details: recombinant HTRA1, FP-rhodamine activity-based probe, at 5.96 µM, active compounds read high
# [18] = BSA probe fluorescence interference – biochemical, TAMRA-labeled BSA, counter-screen for TCR-CD3 interaction inhibitor project (AID 652035; in the data active = inhibition above about 23%;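 note: 0% = buffer low control and 100% = reference high control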); details: TAMRA-labeled BSA probe fluorescence counterscreen; at 9.4 µM; active compounds read high
# [19] = tested on: T-cell receptor (TCR)-CD3 interaction, human; test: blockers of TCR binding to CD3 – biochemical, fluorescence, TAMRA-labeled TCR probe, confirmation (AID 652036; in the data active = inhibition above about 19%); details: TAMRA-labeled TCR probe fluorescence binding assay; at 9.4 µM; active compounds read high
# [20] = biological target: (Lyso)-N-acylphosphatidylethanolamine lipase (Mus musculus) (UniProt Q8VD66); test: mouse ABHD4 hydrolase blockers, triplicate – biochemical, fluorescence polarization, confirmation (AID 720658;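 active = mean inhibition across replicates above the hit cutoff set in the primary screen, cut at about 30% in these data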;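 note: 0% = wild-type ABHD4 with DMSO and 100% = catalytically dead S159A mutant with DMSO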); details: purified mABHD4, FP-Rh probe fluorescence polarization; at 8.92 µM; active compounds read high
# Chain of (Lyso)-N-acylphosphatidylethanolamine lipase (Mus musculus) (Q8VD66 whole entry, looked up): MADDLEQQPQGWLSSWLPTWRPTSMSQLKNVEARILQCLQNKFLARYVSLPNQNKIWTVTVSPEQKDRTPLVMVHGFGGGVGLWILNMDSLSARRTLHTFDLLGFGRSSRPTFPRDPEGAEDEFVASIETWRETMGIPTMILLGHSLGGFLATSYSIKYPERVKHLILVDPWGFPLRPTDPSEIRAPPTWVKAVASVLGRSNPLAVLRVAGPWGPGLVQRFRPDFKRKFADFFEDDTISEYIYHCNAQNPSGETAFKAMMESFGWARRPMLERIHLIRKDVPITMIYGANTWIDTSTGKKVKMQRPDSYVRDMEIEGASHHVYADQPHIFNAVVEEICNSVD
# [21] = biological target: Oxysterols receptor LXR-beta (Homo sapiens) (UniProt P55055); test: nonspecific reporter activation via LXR – cell-based, luminescence, HEK293, H. contortus campaign, counter-screen for hcDAF-12 agonist project, confirmation (AID 743027;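 active = mean percent activation of the reporter above a cutoff set as the average over tested compounds plus their standard deviation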); details: HEK293 Gal4-LXR tk-luc reporter, 24 h, at 6.8 µM, active compounds read high, normalized: DMSO 0%, positive control 100%
# Chain of Oxysterols receptor LXR-beta (Homo sapiens) (P55055 whole entry, looked up, the tested form may be a part): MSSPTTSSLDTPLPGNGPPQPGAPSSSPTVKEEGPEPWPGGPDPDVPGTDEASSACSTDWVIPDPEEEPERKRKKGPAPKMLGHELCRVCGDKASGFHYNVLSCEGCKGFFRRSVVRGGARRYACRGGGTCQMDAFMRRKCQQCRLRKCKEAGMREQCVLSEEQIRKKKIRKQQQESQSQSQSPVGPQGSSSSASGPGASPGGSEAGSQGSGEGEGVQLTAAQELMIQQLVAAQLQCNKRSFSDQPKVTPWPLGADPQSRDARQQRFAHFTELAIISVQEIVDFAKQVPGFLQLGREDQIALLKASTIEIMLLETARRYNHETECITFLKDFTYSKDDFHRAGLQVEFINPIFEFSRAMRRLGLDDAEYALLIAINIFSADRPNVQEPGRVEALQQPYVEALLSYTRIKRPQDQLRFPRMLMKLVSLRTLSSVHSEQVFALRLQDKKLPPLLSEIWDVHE
# [22] = tested on: Nuclear hormone receptor DAF-12 (Haemonchus contortus); test: hcDAF-12 luciferase reporter activation, retest – cell-based, luminescence, HEK293, lit1-tk-luc, triplicate, confirmation (AID 743032;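 active = mean activation across triplicate tests above the threshold derived from the earlier primary screen, cut at about 5.5% in these data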;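 note: 0% = DMSO only wells and 100% = 3 µM Δ7-dafachronic acid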); details: HEK293 hcDAF-12 lit1-tk-luc reporter, at 6.8 µM, active compounds read high, % of Δ7-dafachronic acid response
smiles,measurement,setting,value
Cc1cccn2c(=O)c3cc(C(=O)NCCN4CCOCC4)c(=N)n(Cc4cccnc4)c3nc12,inhibition,[1],55.8% (active)
same,inhibition,[2],65.7% (active)
same,inhibition,[3],22.5%
same,inhibition,[4],20.1%
same,inhibition,[5],24.4%
same,inhibition,[6],17.3%
same,inhibition,[7],21.2%
same,inhibition,[8],57.8% (active)
same,inhibition,[9],49.1% (active)
same,inhibition,[10],28.6%
Cc1ccc(-c2csc(-c3c[nH]c4ccccc34)n2)cc1,inhibition,[11],11.1%
Nc1n[nH]c(C2CC2)c1N=Nc1ccc(Cl)c(Cl)c1,inhibition,[11],20.6%
Cc1nn(Cc2ccccc2)c(C)c1CNC(=O)c1ccc(F)c(S(=O)(=O)N2CCOCC2)c1,inhibition,[1],9.04%
same,inhibition,[2],4.37%
same,inhibition,[12],3.62%
Cc1cc(N/N=C/c2ccc(O)c(C)c2O)nc(-c2ccccc2O)n1,inhibition,[11],27.9% (active)
COc1ccc(N2CC(C(=O)NCCN3C(=O)S/C(=C\c4cccnc4)C3=O)CC2=O)c(OC)c1 (centres undefined),inhibition,[1],-1.58%
same,inhibition,[2],-8.97%
same,inhibition,[13],0.49%
Cc1cc(C(=O)N/N=C/c2cccc([N+](=O)[O-])c2)c(C)n1-c1ccccc1,inhibition,[11],-3.77%
CN(c1ccccc1)S(=O)(=O)c1ccc(NC(=O)c2ccc(-c3ccccc3)cc2)cc1,inhibition,[11],59.7% (active)
COCCCNc1c2c3c(cccc3[nH]c1=O)C(=O)c1ccccc1-2,inhibition,[11],133% (active)
Brc1ccc(C2Nc3cccc4cccc(c34)N2)s1,inhibition,[11],20.5%
O=c1ccc2c(-c3ccccc3S(=O)(=O)O)c3ccc(O)c(O)c3oc-2c1O,inhibition,[1],82.9% (active)
same,inhibition,[2],67.6% (active)
same,inhibition,[14],7.55%
same,inhibition,[15],11% (active)
same,inhibition,[16],2.03%
same,inhibition,[17],-1.72%
same,inhibition,[18],-101%
same,inhibition,[19],-20.4%
same,inhibition,[20],-24.3%
Cc1nn(C(=O)c2ccoc2C)c(N)c1-c1ccccc1,inhibition,[1],1.59%
same,inhibition,[2],-8.2%
same,inhibition,[12],1.71%
same,activation,[21],0.39%
same,activation,[22],2.6%
COc1cc(/C=N/Nc2nc3ccccc3s2)cc([N+](=O)[O-])c1O,inhibition,[11],72.5% (active)
CC[C@]1(O)C[C@@H]2CN(CCc3c([nH]c4ccccc34)[C@@](C(=O)OC)(c3cc4c(cc3OC)N(C)[C@H]3[C@@](O)(C(=O)OC)[C@H](OC(C)=O)[C@]5(CC)C=CCN6CC[C@]43[C@@H]65)C2)C1,inhibition,[1],27.1%
same,inhibition,[2],35.2%
same,inhibition,[8],42.5% (active)
same,inhibition,[9],61.2% (active)
Cc1cc(Nc2ccc(O)cc2)ccc1N,inhibition,[11],17.6%
CCC(C)c1ccc(S(=O)(=O)N2CCN(C(=O)COc3ccc4c(C)cc(=O)oc4c3)CC2)cc1 (centres undefined),inhibition,[11],0.33%
Oc1ccccc1-c1nc2c3ccccc3c3ccccc3c2[nH]1,inhibition,[11],21.4%
COc1ncnc2c1N=C1CC(C)(C)CC(N)=C1S2,inhibition,[1],144% (active)
same,inhibition,[2],181% (active)
same,inhibition,[12],24.1% (active)
Brc1ccc(/C=N/Nc2nc3ccccc3o2)cc1,inhibition,[11],22.2%
CCOc1cccc(/C=C/c2ccc3cccc(O)c3n2)c1O,inhibition,[11],26.6% (active)
CCCC1OC23CCCCC2C(C#N)(C#N)C1(C#N)C(=N)O3 (centres undefined),inhibition,[1],19.5%
same,inhibition,[2],21%
same,inhibition,[18],20%
same,inhibition,[19],10.8%
